Read-out in assay [1]: xenobiotic metabolism (CYP1A1), CYP1A1 (gene 1543)
The experiment in a line: CLD_CYP1A1_6hr: CellzDirect (CLD) Gene Expression Assay for xenobiotic metabolism (CYP1A1) at 6 hours (AID 2283661).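 For AC50: potency for transcript induction above DMSO vehicle baseline.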 The essentials: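 Primary human hepatocytes from two donors, compound versus 0.2% DMSO vehicle. CYP1A1 mRNA measured 6 h after dosing by quantitative nuclease protection assay with chemiluminescent read-out; induction fitted relative to DMSO, cytotoxicity flagged by microscopy.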

Read-out in assay [2]: xenobiotic metabolism (CYP1A2), CYP1A2 (gene 1544)
The experiment in a line: CLD_CYP1A2_6hr: CellzDirect (CLD) Gene Expression Assay for xenobiotic metabolism (CYP1A2) at 6 hours (AID 2283663).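 For AC50: potency is for induction meaning a rise in mRNA above DMSO.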 In a few lines:
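Primary human hepatocytes from two donor preparations, dosed daily with multiple concentrations in 0.2% DMSO and harvested at 6 h. CYP1A2 mRNA induction measured by chemiluminescent qNPA, gain of signal fitted against DMSO; cytotoxicity flagged morphologically.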

Read-out in assay [3]: Cytochrome P450 (CYP24A1_1), CYP24A1 (gene 1591)
As to the kind of experiment: LTEA_HepaRG_CYP24A1_1: Life Technologies and Expression Analysis (LTEA) Assay for Cytochrome P450 (CYP24A1_1) using HepaRG (AID 2283671; active = hit-call score of the fitted dose curve at least 0.9, where 1 is the maximum; inactive = score below 0.9). Particulars: mRNA level, 48 h; actives raise or lower the signal. In a few lines:
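HepaRG, 48 h exposure, 8-pt half-log series from 100 uM in 0.5% DMSO, duplicates. Readout: TaqMan qRT-PCR of CYP24A1 mRNA, housekeeping-normalized (ACTB/GAPDH/POLR2A). Bidirectional curve fit vs DMSO baseline.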

A short description of assay [4]: CCTE_Padilla_ZF_144hpf_TERATOSCORE: (Legacy) CCTE's 144 Hour Post-fertilization zebrafish Assay Teratoscore, Padilla Lab (AID 2283679; active = hit-call score of the fitted dose curve at least 0.9, where 1 is the maximum; inactive = score below 0.9;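 for AC50: zebrafish embryos with chorions exposed by immersion from 6-8 hpf to 5 dpf with daily renewal; teratogenicity score from eye scoring of death hatching and malformations at 144 hpf; higher score means more developmental defects relative to DMSO baseline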). In a few lines: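 Larvae scored by eye at 144 hpf for death, hatching and malformations after a day in clean Hanks'. Before that, daily-renewed exposure at 80 uM (0.4% DMSO, 26C) from roughly 6-8 hpf through 5 dpf, 4 embryos per chemical.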

Read-out in assay [5]: ABC Transporter (ABCB1), ABCB1 (gene 5243)
As to the kind of experiment: CLD_ABCB1_24hr: CellzDirect (CLD) Gene Expression Assay for ABC Transporter (ABCB1) at 24 hours (AID 2283684).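 For AC50: potency for increase in ABCB1 mRNA relative to DMSO vehicle.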 The essentials:
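Primary human hepatocytes, two donor preparations, dosed daily with fresh solutions; vehicle 0.2% DMSO; harvested at 24 h. ABCB1 mRNA measured by quantitative nuclease protection assay (chemiluminescence); morphology-based cytotoxicity annotated.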

Read-out in assay [6]: Cytochrome P450 2B6 (Homo sapiens) (UniProt P20813)
The experiment in a line: CLD_CYP2B6_24hr: CellzDirect (CLD) Gene Expression Assay for xenobiotic metabolism (CYP2B6) at 24 hours (AID 2283686). In a few lines: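 Primary human hepatocytes dosed daily for two days with fresh solutions, harvested at 24 hours; mRNA induction quantified by qNPA chemiluminescence, gain of signal vs 0.2% DMSO vehicle. Cytotoxicity annotated from phase-contrast morphology.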

Read-out in assay [7]: Cytochrome P450 3A4 (Homo sapiens) (UniProt P08684)
As to the kind of experiment: CLD_CYP3A4_24hr: CellzDirect (CLD) Gene Expression Assay for xenobiotic metabolism (CYP3A4) at 24 hours (AID 2283689). In a few lines:
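Primary human hepatocytes from two donors dosed daily with fresh compound for two days, 0.2% DMSO vehicle. CYP3A4 mRNA at 24 hr by qNPA chemiluminescence; gain-of-signal fit versus DMSO, cytotoxicity flagged by morphology.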

Read-out in assay [8]: HMG-CoA synthase (HMGCS2), HMGCS2 (gene 3158)
As to the kind of experiment: CLD_HMGCS2_24hr: CellzDirect (CLD) Gene Expression Assay for HMG-CoA synthase (HMGCS2) at 24 hours (AID 2283691). In a few lines:
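Primary human hepatocytes from two donor preparations, dosed daily with fresh solutions; vehicle 0.2% DMSO, 24 h harvest. HMGCS2 mRNA quantified by qNPA with S1 nuclease digestion and chemiluminescence; gain fitted versus DMSO, cytotoxicity annotated by morphology.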

Read-out in assay [9]: alkyl and aryl transferase (GSTA2), GSTA2 (gene 2939)
The experiment in a line: CLD_GSTA2_24hr: CellzDirect (CLD) Gene Expression Assay for alkyl and aryl transferase (GSTA2) at 24 hours (AID 2283693). In a few lines: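 Primary human hepatocytes (two donor preparations) dosed daily for two days with chemicals at multiple concentrations (vehicle 0.2% DMSO); GSTA2 mRNA at 24 h measured by qNPA chemiluminescence, gain-of-signal versus DMSO.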

Read-out in assay [10]: organic anion transporter (SLCO1B1), SLCO1B1 (gene 10599)
As to the kind of experiment: CLD_SLCO1B1_6hr: CellzDirect (CLD) Gene Expression Assay for organic anion transporter (SLCO1B1) at 6 hours (AID 2283668).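 Note: active means mRNA induction above DMSO baseline.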 The essentials:
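Primary human hepatocytes dosed daily with test chemicals (multiple concentrations) in 0.2% DMSO vehicle; harvested at 6 h. SLCO1B1 mRNA quantified by qNPA chemiluminescence, fitted as gain-of-signal versus DMSO; cytotoxicity from phase-contrast morphology flagged alongside.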

Assay [11] can be described thus: CLD_ACTIN_24hr: CellzDirect (CLD) Gene Expression Assay for Baseline Control (Actin) at 24 hours (AID 2283670). In a few lines:
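Primary human hepatocytes dosed over multiple concentrations with 0.2% DMSO vehicle; actin mRNA measured at 24 h by qNPA chemiluminescence. Background control endpoint, fitted as gain of signal versus DMSO.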

Assay [12] can be described thus: CLD_ACTIN_6hr: CellzDirect (CLD) Gene Expression Assay for Baseline Control (Actin) at 6 hours (AID 2283676).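 Note: active means increased actin mRNA relative to DMSO vehicle.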 In a few lines: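 Primary human hepatocytes dosed with fresh chemical solutions (vehicle 0.2% DMSO), harvested at 6 h. Actin mRNA quantified by quantitative nuclease protection assay with chemiluminescent read-out, as background control relative to DMSO.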

Read-out in assay [13]: xenobiotic metabolism (CYP1A2), CYP1A2 (gene 1544)
The experiment in a line: CLD_CYP1A2_24hr: CellzDirect (CLD) Gene Expression Assay for xenobiotic metabolism (CYP1A2) at 24 hours (AID 2283683). In a few lines:
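Primary human hepatocytes from two donor preparations dosed daily with multiple concentrations of chemical, 0.2% DMSO vehicle. CYP1A2 mRNA at 24 h quantified by qNPA chemiluminescence; gain of signal analyzed relative to DMSO. Cytotoxicity flagged by phase-contrast morphology.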

Assay [14] in a line: Tanguay_ZF_120hpf_TR_legacy: (Legacy) Oregon State University Tanguay Lab 120 Hour Post-fertilization zebrafish Assay for Touch Response (AID 2283667). The essentials: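 Tropical 5D wild-type zebrafish embryos were exposed statically in sealed, foil-covered plates at 28C until 120 hpf, with 0.64% (vol/vol) final DMSO. Touch response was scored as present or absent; embryos that died were not scored.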

Read-out in assay [15]: glucuronosyltransferase (UGT1A1), UGT1A1 (gene 54658)
The experiment in a line: CLD_UGT1A1_6hr: CellzDirect (CLD) Gene Expression Assay for glucuronosyltransferase (UGT1A1) at 6 hours (AID 2283672). The essentials:
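Primary human hepatocytes from two donor preparations, dosed with fresh solutions in 0.2% DMSO, harvested at 6 h. UGT1A1 mRNA measured by qNPA chemiluminescence; induction fitted upward versus DMSO.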

Read-out in assay [16]: Cytochrome P450 2C9 (Homo sapiens) (UniProt P11712)
As to the kind of experiment: CLD_CYP2C9_24hr: CellzDirect (CLD) Gene Expression Assay for xenobiotic metabolism (CYP2C9) at 24 hours (AID 2283688). The essentials: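 Primary human hepatocytes from two donor preparations, dosed daily for two days at multiple concentrations; vehicle 0.2% DMSO. CYP2C9 mRNA induction at 24 h measured by qNPA chemiluminescence relative to DMSO; cytotoxicity annotated from morphology.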

Read-out in assay [17]: xenobiotic metabolism (CYP1A1), CYP1A1 (gene 1543)
As to the kind of experiment: CLD_CYP1A1_24hr: CellzDirect (CLD) Gene Expression Assay for xenobiotic metabolism (CYP1A1) at 24 hours (AID 2283673). The essentials: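 Primary human hepatocytes dosed daily with fresh solutions in 0.2% DMSO vehicle. mRNA measured at 24 h by quantitative nuclease protection assay with chemiluminescence; gain-of-signal fit versus DMSO, with morphology-based cytotoxicity flags.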

Read-out in assay [18]: Cytochrome P450 2B6 (Homo sapiens) (UniProt P20813)
As to the kind of experiment: CLD_CYP2B6_6hr: CellzDirect (CLD) Gene Expression Assay for xenobiotic metabolism (CYP2B6) at 6 hours (AID 2283677).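 Note: actives raise CYP2B6 transcript above DMSO baseline so AC50 marks an inducer.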 In a few lines: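 Primary human hepatocytes dosed with chemicals at multiple concentrations, vehicle 0.2% DMSO; CYP2B6 mRNA induction measured 6 h after dosing by quantitative nuclease protection assay with chemiluminescence, gain of signal fitted relative to DMSO.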

Inconclusive results are not listed. Active and inactive are the calls of the source. Rule for the calls, unless noted: active = hit-call score of the fitted dose curve at least 0.9, where 1 is the maximum; inconclusive = response in the unintended direction; inactive = score below 0.9.

Chain of Cytochrome P450 3A4 (Homo sapiens) (P08684 whole entry, looked up): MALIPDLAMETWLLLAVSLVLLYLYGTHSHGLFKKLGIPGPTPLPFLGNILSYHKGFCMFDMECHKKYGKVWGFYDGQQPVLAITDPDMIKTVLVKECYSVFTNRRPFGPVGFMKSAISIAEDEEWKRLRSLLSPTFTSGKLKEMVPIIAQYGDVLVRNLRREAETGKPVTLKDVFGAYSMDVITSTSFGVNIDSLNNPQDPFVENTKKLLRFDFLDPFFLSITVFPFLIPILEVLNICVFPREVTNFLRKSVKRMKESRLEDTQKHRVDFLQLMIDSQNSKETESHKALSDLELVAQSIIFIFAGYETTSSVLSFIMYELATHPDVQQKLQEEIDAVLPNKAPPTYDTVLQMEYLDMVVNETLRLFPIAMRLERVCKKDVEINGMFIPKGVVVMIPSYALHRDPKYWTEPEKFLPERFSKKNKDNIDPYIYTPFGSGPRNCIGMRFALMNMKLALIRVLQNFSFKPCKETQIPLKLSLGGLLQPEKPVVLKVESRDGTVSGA

Turning to `N#Cc1c(Cl)c(Cl)c(Cl)c(C#N)c1Cl`, the AC50 in [1] is 36.8 µM (active); in assay [2], 31.7 µM (active); in assay [4] it was 0.187 µM (active). The compound was called inactive in assay [3], in assay [5], in assay [6], in assay [7], in [8] and in assay [9].

With `[2H]C1([2H])[n+]2ccccc2-c2cccc[n+]2C1([2H])[2H]`, the outcome in assay [2], in assay [10], in assay [11], in [12], in assay [4] and in assay [13] was inactive. The compound was called inactive in assay [5], in assay [8] and in assay [9].

In the case of `C[C@H]1[C@H](c2ccc(Cl)cc2)SC(=O)N1C(=O)NC1CCCCC1`, the compound was classed as inactive in assay [1], in [2], in assay [14], in [15], in [12] and in assay [4]. Besides, the outcome in assay [16] and in assay [9] was inactive. In addition, the AC50 is 5.84 µM (active) in [13], 35.2 µM (active) in [5], 2.58 µM (active) in assay [6] and 3.56 µM (active) in assay [7].

As for `ClC1C(Cl)C(Cl)C(Cl)C(Cl)C1Cl` (stereo not drawn), the call in assay [1], in [14], in assay [3], in [15], in assay [12] and in assay [5] was inactive. Also, the call in assay [16] was inactive. The half-maximal activity concentration (AC50) in assay [4] was 42.6 µM (active); in [6], 1.39 µM (active).

Regarding `COC(=O)c1ccccc1S(=O)(=O)NC(=O)N(C)c1nc(C)nc(OC)n1`, the AC50 in assay [1] and in assay [2] was 20 µM (active) throughout. Moreover, the outcome in assay [10], in [11], in assay [15], in assay [17], in [4] and in assay [13] was inactive. Moreover, the compound was classed as inactive in [5], in assay [6], in assay [16], in assay [7] and in assay [9].

For the compound `OCCOc1ccccc1`, the result in [1], in assay [2], in assay [12], in [4], in assay [13] and in assay [5] was inactive. Further, the call in [6], in assay [16], in [7], in assay [8] and in assay [9] was inactive.

Take `O=C(O)C(F)(F)C(F)(F)C(F)(F)C(F)(F)C(F)(F)C(F)(F)C(F)(F)F`: the call in assay [1], in assay [14], in [10], in [15], in assay [12] and in [4] was inactive. The compound was classed as inactive in assay [13], in assay [5], in assay [6] and in assay [8]. Also, the AC50 in [7] was 20 µM (active).

As to `COC(=O)c1ccccc1S(=O)(=O)NC(=O)Nc1nc(C)nc(OC)n1`, the concentration at half-maximal activity (AC50) in assay [1] was 20 µM (active); in [13], 3.08 µM (active). Moreover, the outcome in assay [2], in assay [10], in assay [11], in assay [12], in assay [4] and in assay [5] was inactive. Moreover, the compound was called inactive in [6], in [7], in [8] and in [9].

As to `O=[N+]([O-])c1c(Cl)c(Cl)c(Cl)c(Cl)c1Cl`, the outcome in assay [1], in assay [14], in assay [10], in assay [11], in [15] and in [13] was inactive. The result in assay [5], in assay [16], in [7] and in assay [9] was inactive. Also, the values for the AC50 in [4] and in [6] were 31.1 µM (active) and 4.02 µM (active), respectively.

For `CC[C@H](C)[C@H]1O[C@]2(C=C[C@@H]1C)C[C@@H]1C[C@@H](C/C=C(\C)[C@@H](O[C@H]3C[C@H](OC)[C@@H](O[C@H]4C[C@H](OC)[C@@H](O)[C@H](C)O4)[C@H](C)O3)[C@@H](C)/C=C/C=C3\CO[C@@H]4[C@H](O)C(C)=C[C@@H](C(=O)O1)[C@]34O)O2` (tested in a mixture with another compound), the AC50 in assay [14] was 0.45 µM (active); in [4], 0.0449 µM (active); in assay [5], 5.84 µM (active); in assay [6], 3.97 µM (active). Moreover, the compound was classed as inactive in [10], in assay [11], in assay [12], in assay [18], in assay [13] and in assay [9].

`CC1(C)C(C=C(Cl)Cl)C1C(=O)OC(C#N)c1ccc(F)c(Oc2ccccc2)c1` (stereo not drawn): the figures for the half-maximal activity concentration (AC50) in assay [1] and in assay [4] were 20 µM (active) and 0.345 µM (active), respectively. Also, the compound was classed as inactive in assay [2], in assay [3], in assay [15], in assay [13], in [5] and in [6]. The call in [16] and in [7] was inactive.

A word on the AC50: it is the concentration at which the activity in the assay is half-maximal.
